# Many of the other results were omitted from the sample, so hits are more common in it than they were.
# LDHA inh: qHTS assay for inhibitors of human lactate dehydrogenase. L-lactate dehydrogenase A chain (Homo sapiens), P00338. purified LDHA, NADH/diaphorase-resazurin fluorescence; active compounds read low. activity change, % (values are at about 110 or 230 µM). actives 0.15% (n = 480,000). AID 1347041, 2019; in the data active = activity change below about -30%; inconclusive = mostly about -25% to -30%;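 also: plate controls were DMSO wells for no effect and wells without enzyme for full effect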
#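 Human LDH5 (2 nM) was incubated with 0.06 mM NADH and 0.2 mM pyruvate for 5 min at room temperature in Tris pH 7.4. Remaining NADH was coupled through diaphorase/resazurin, and resorufin fluorescence was read at 0 and 20 min.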
# RGS4 inhibitor: Inhibitors of Regulator of G Protein Signaling (RGS) 4: qHTS | Regulator of G-protein signaling 4 (Homo sapiens), P49798 | Transcreener GDP fluorescence polarization, RGS4-accelerated GTP hydrolysis | Potency, µM (highest dose often 114 µM), for the others: at the top dose activity change, negative = inhibition, hits mostly inhibitors | actives 0.039% (n = 390,000) | AID 504845, 2011; also: potency is read from the fitted curve at half-maximal effect; % is scaled to controls: 0 for no effect and ±100 for the full control effect; nearly all actives have a fitted effect of over 75% in size
#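 MLSMR compounds (23 nl, pin-transferred) preincubated 10 min at room temperature with a 500nM (2x) first reagent, then RGS4 at 900nM (2x) plus Transcreener GDP mix added; fluorescence polarization (620/688 nm) read before and after 90 min at 30 °C.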
# Mito fusion yeast: qHTS Assay for Small Molecule Inhibitors of Mitochondrial Division or Activators of Mitochondrial Fusion. S. cerevisiae fusion-defective mutant growth rescue, CellTiterGlo 48 h. Potency, µM (highest dose often 46.1 µM), inactives show top-dose growth rescue (activation), usual class: activators. actives 0.23% (n = 320,000). AID 485298, 2010; also: potency is read from the fitted curve at half-maximal effect; % of control where 0% means no effect; nearly all actives have a fitted effect of over 45% in size
#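 Compounds are tested for their ability to restore growth of mitochondrial fusion-defective yeast strains at non-permissive 37C in YPEG medium over 48 hours. Viability is quantified by luciferase luminescence.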
# S-ASM inh: Inhibitors of Secretory Acid Sphingomyelinase (S-ASM): qHTS; placental ASM, HMU-PC fluorogenic substrate, 60 min; actives 0.006% (n = 340,000); Sphingomyelin phosphodiesterase (Homo sapiens), P17405; Potency, µM (highest dose often 57.5 µM), without a hit: at the highest dose activity change, negative = inhibition, hits mostly inhibitors; AID 504937, 2011; also: potency is read from the fitted curve at half-maximal effect
#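 Human placenta-derived ASM preincubated with compound 10 min at room temperature, then reacted with 9 uM (final) fluorogenic HMU-PC substrate for 60 min at 37 C. Stop solution raises pH to 10; fluorescence read at Ex 386/Em 447 nm.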
# ClpP mod: qHTS Assay for Activators of ClpP; Potency, µM (titrated, usually from 57.5 µM), for the others: at the top dose activity change, negative = active; actives 1.9% (n = 340,000); ATP-dependent Clp protease proteolytic subunit (Bacillus subtilis (strain 168)), P80244; purified B. subtilis ClpP, FRET peptide cleavage, 20 min; AID 651965, 2013; active = well fitted falling curve with a large enough effect; inconclusive = small, poorly fitted or top-dose-only effect; inactive = no such curve, though single readings can be large or run the other way; also: potency is read from the fitted curve at half-maximal effect; the source files actives as falling curves though it sought activators and does not explain the sign; nearly all actives have a fitted effect of over 65% in size
#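 Purified B. subtilis ClpP, 10 microg/mL final in Tris/HCl pH8 with KCl, BSA, glycerol and Tween-20, cleaved an Abz/nitrotyrosine-quenched decapeptide. Fluorescence (ex 320, em 430) was read at 0 and 20 min at room temperature. Delta was normalized to 5.8 microM ADEP and DMSO/no-enzyme controls.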
# mIDH1 inhibitor: qHTS for Inhibitors of mutant isocitrate dehydrogenase 1 (IDH1): qHTS; IDH1-R132H enzyme, NADPH consumption, diaphorase/resazurin fluorescence; Potency, µM (titrated, usually from 76.6 µM), inactives show top-dose activity change, negative = inhibition, hits mostly inhibitors; actives 0.093% (n = 390,000); AID 602179, 2012; also: potency is read from the fitted curve at half-maximal effect; % is scaled to controls: 0 for no effect and ±100 for the full control effect; nearly all actives have a fitted effect of over 65% in size
#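 IDH1-R132H (0.5 ug/mL dispensed) in pH 7.5 Tris buffer was preincubated 30 min with compound, then given a substrate mix of 0.016 mM NADPH and 2 mM alpha-KG for 80 min at room temperature; remaining NADPH was read by diaphorase/resazurin fluorescence.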
# ClpP validation: qHTS Assay for Activators of ClpP: Hit Validation of Inhibitors; actives 40% (n = 470); Potency, µM (doses to about 57.5 µM), for inactives: at the top dose activity change, negative = inhibition, usual class: inhibitors; shares compounds with ClpP mod; purified B. subtilis ClpP, FRET-FV substrate cleavage, 20 min; also: potency is read from the fitted curve at half-maximal effect; % is scaled to controls: 0 for no effect and ±100 for the full control effect; nearly all actives have a fitted effect of over 70% in size
# * marks the source's active call; other numbers are inactive results; i = inactive; ? = inconclusive; . = not tested or not shown; [ ] = another dose, or the depositor's remark. Unless noted, calls follow the shape of the dose curve; as a rule, active = well fitted curve in the direction sought with a large enough effect; inconclusive = small, poorly fitted or top-dose-only effect, or another doubt; inactive = no such curve, though single readings can be large; an effect the other way counts as inactive or inconclusive.
SMILES,LDHA inh,RGS4 inhibitor,Mito fusion yeast,S-ASM inh,ClpP mod,mIDH1 inhibitor,ClpP validation
Cn1c(CN2CCCC2)nc2cc(NC(=O)c3ccccc3Cl)ccc21,4.7,.,.,.,.,.,.
Brc1cccc(-c2nnn3c2nc(NCc2ccc4c(c2)OCO4)c2ccccc23)c1,1.0,18.8%,.,.,22.7%,0.3%,?
COc1ccc(NC(=O)c2ccccc2NC(=O)CSc2ncnc3ccccc23)cc1,0.2,.,.,.,.,.,.
COc1ccc(C(=O)Nc2nnc(-c3cccs3)s2)cc1,-5.7,-8.4%,4.4%,15.5%,92.7%,9.2%,17.2µM*
CC(C)[C@H](NC(=O)OC(C)(C)C)C(=O)NC[C@H](CC(=O)O)c1ccc(Cl)cc1,-1.1,.,.,.,.,.,.
CS(=O)Cc1cccc(C(=O)N2CCC(n3cccc3)CC2)c1 (stereo not drawn),-2.9,.,.,.,.,.,.
Cc1nc2ccc(-c3nc4ccccc4o3)cc2[nH]1,-2.5,49.3%,4.4%,-0.8%,3.16µM*,3.6%,15.3µM*
CC1=C(c2ccc(C)cc2)S(=O)(=O)N(Cc2ccc(C(=O)NCc3ccccc3)cc2)C1=O,-6.8,-13.2%,.,.,5.01µM*,-5.7%,-2.5%
COc1ccc2c(c1)c1ncn(CCN3CCNCC3)c(=O)c1n2C,7.6,8.8%,-5.2%,129.8%,2.24µM*,14.0%,19.3µM*
Cc1cc(C)c2c(C(=O)O)cc(-c3cccnc3)nc2c1,10.5,.,.,.,.,.,.
Cc1cc(/C=C2\SC(=S)NC2=O)c(C)[nH]1,-11.0,-30.2%,7.2%,-5.5%,.,-1.8%,.
COc1cccc2c1cc1c(=O)n(CC(=O)NCc3ccco3)nc(C)n12,-8.5,22.9%,.,.,3.55µM*,-17.3%,?
Cc1c(C)n(CCCN2CCOCC2)c2ncn3nc(CSc4nc5ccccc5o4)nc3c12,-6.3,.,.,.,.,.,.
COc1cccc(NC(=O)Cn2c(-c3cncs3)nc3ccccc32)c1,1.5,-36.0%,-1.2%,0.9%,8.91µM*,-0.7%,-7.1%
O=C(Cn1ccc2ccc(Cl)cc21)NCc1ccccc1,-5.7,.,.,.,.,.,.
Cc1nnc(NC(=O)c2oc3c(ccc4ccccc43)c2C)s1,0.3,-4.5%[11.4 µM],3.1%,109.2%,8.91µM*,5.1%,30.6µM*
COc1cc(-c2nc(-c3ccccc3)c(-c3ccc(F)cc3)[nH]2)cc2c1OCO2,-7.6,9.8%,-8.3%,?,10µM*,1.7%,21.7µM*
CCOC(=O)c1cc2n(n1)C(C(F)(F)F)CC(C)N2 (stereo not drawn),-2.9,13.7%,0.7%,0.3%,60.2%,-0.3%,-0.1%
CC(C)=NNC(=O)c1ccc(Cl)cc1,-10.2,.,.,.,.,.,.
O=C(COc1ccc2c(c1)CCC(=O)N2)NOCc1ccccc1,-5.3,.,.,.,.,.,.
CC(=O)c1ccc(OC(=O)C2OC3OC(C)(C)OC3C3OC(C)(C)OC23)cc1 (stereo not drawn),4.4,.,.,.,.,.,.
COc1ccc(S(=O)(=O)N2CCN(CC(=O)Nc3cc(OC)cc(OC)c3)CC2)cc1,1.5,14.2%,-3.9%,2.0%,66.3%,2.2%,1.4%
Cc1ccc2[nH]c3c(=O)n(CCN4CCNCC4)cnc3c2c1,-1.8,23.5%,-3.2%,-1.3%,8.91µM*,-2.2%,21.7µM*
CC(=O)Nc1cccc(N/C(N)=N/c2nc(C)cc(C)n2)c1,-5.5,5.3%,-2.8%,-2.7%,-3.4%,21.8%,.
Cc1cccc(N2C(=O)c3ccccc3NC2c2cnc3ccccc3n2)c1 (stereo not drawn),2.3,.,.,.,.,.,.
SMILES,LDHA inh,RGS4 inhibitor,Mito fusion yeast,S-ASM inh,ClpP mod,mIDH1 inhibitor,ClpP validation
CCN(C(=O)COC(=O)c1ccccc1NCc1ccco1)c1c(N)n(Cc2ccccc2)c(=O)[nH]c1=O,-4.8,-8.1%,.,i,3.9%,5.9%,.
COc1ccc(C)cc1S(=O)(=O)NC1CCCCC1C (stereo not drawn),-3.4,-17.6%,7.0%,-0.7%,208.9%,0.7%,-1.5%
N#CC(C(=O)CCc1ccccc1F)C(=O)Nc1ccccc1Cl (stereo not drawn),-11.4,.,.,.,.,.,.
O=C(Cc1cccc(NC(=O)C2CCCN(C(=O)C3CC3)C2)c1)Nc1ccc(C(=O)N2CCCCC2)cc1 (stereo not drawn),-3.0,1.2%,.,4.8%,1.4%,-15.3%,.
CCN(CC)C(=O)c1c2c(nc3ccccc13)-c1ccccc1CC2,-1.0,-1.5%,?,-2.9%,8.91µM*,-8.1%,21.7µM*
CCCNC(=O)c1ccc(C2SCC(=O)N2Cc2ccccc2)cc1 (stereo not drawn),-5.2,-18.4%,7.4%,0.7%,2.51µM*,-4.4%,-0.9%
Cc1cc(=O)oc2c(C)c(OC(=O)c3ccco3)ccc12,-2.0,7.8%,.,i,31.5%,0.2%,6.8%
COc1ccc(-c2ocnc2C(=O)Nc2ccccc2Cl)cc1,-4.5,.,.,.,.,.,.
CC(C)OC(=O)CSc1nc(N)c(C#N)cc1C#N,-0.7,6.0%,0.5%,-1.8%,.,23.8%,.
COc1ccc(-c2[nH]c(-c3ccc4c(c3)OCO4)nc2-c2ccccc2)cc1,4.8,?,-5.9%,?,2.51µM*,8.3%,24.3µM*
O=C(/C=C\c1ccc2c(c1)OCO2)NC1CC(=O)N(c2ccccc2)C1 (stereo not drawn),-3.4,-31.2%,.,.,4.3%,-9.7%,.
CCOC(=O)c1c(NC(=O)c2ccc(S(=O)(=O)N3CCC(C)CC3)cc2)sc2c1CCN(C)C2,-2.7,-45.8%,.,.,78.6%,-28.0%,?
O=C(NCCCN1CCCC1=O)c1cccc(NS(=O)(=O)c2ccc(Br)cc2)c1,-11.6,0.9%,1.3%,.,-2.1%,2.9%,.
Nc1c(C(=O)Nc2cccc(Cl)c2Cl)sc2nc(-c3cccnc3)ccc12,-0.6,-35.5%,-1.8%,16.2%,3.98µM*,7.1%,0.4%
CCCN1CCN(CCCNC(=O)Cn2nc(C)n3c(cc4c(OC)cccc43)c2=O)CC1,1.6,-10.4%,.,.,4.47µM*,-5.3%,3.85µM*
Cc1nc2ccc([N+](=O)[O-])cc2c(=O)n1Cc1ccccc1Br,3.1,-18.7%,4.7%,9.7%,41.3%,2.0%,-0.6%
